In publication PMC7862700, “An all-to-all approach to the identification of sequence-specific readers for epigenetic DNA modifications on cytosine”:

Columns and labels:
Experiment in all cases: DAPPL (digital affinity profiling via proximity ligation, sequencing); 10 mM Tris-HCl pH 7.5, 50 mM NaCl, 1 mM DTT, 4% glycerol, room temperature, 30 min; GST-TFs on glutathione beads, 16-mer random dsDNA library, 0.1% formaldehyde crosslink after washing; high values mean tight binding
Conditions in all cases: protein: recombinant; tags: N-terminal GST; dsDNA, one strand shown
ERF = target: T1, ERF (Homo sapiens, UniProt P50548 1-548)
T1 sequence: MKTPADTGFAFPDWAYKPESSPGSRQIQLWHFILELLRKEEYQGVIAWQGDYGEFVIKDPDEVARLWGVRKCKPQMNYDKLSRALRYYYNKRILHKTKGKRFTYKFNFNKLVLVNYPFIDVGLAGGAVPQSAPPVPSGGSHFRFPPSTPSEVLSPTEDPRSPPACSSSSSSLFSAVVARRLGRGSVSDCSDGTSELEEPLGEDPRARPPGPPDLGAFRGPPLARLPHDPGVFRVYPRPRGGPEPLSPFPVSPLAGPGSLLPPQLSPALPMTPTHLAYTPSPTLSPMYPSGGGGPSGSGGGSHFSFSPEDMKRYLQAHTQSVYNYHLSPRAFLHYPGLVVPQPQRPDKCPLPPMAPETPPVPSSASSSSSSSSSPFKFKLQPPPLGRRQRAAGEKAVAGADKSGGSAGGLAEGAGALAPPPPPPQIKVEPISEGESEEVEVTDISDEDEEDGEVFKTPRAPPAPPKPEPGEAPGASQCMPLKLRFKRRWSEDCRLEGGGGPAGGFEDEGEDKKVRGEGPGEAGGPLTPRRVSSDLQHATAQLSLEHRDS
How it was run: (§1)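 After expression in yeast as GST fusions, human transcription factors were bound to glutathione beads, DNA-barcoded and mixed with a tag-only sample. The pools were incubated with 200 nmole of a 16-mer random double-stranded DNA library in Tris/NaCl/DTT/glycerol buffer (30 min, room temperature), washed and crosslinked with 0.1% formaldehyde. Proximity ligation with BsaI/T4 ligase ran for 1 h at 37 °C, before PCR amplification and sequencing on an Illumina NextSeq500. Binding signal is a hexamer's read frequency for a factor divided by its frequency for the tag-only sample.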

ETV3L = target: T2, ETV3L (Homo sapiens, UniProt Q6ZN32 1-361)
T2 sequence: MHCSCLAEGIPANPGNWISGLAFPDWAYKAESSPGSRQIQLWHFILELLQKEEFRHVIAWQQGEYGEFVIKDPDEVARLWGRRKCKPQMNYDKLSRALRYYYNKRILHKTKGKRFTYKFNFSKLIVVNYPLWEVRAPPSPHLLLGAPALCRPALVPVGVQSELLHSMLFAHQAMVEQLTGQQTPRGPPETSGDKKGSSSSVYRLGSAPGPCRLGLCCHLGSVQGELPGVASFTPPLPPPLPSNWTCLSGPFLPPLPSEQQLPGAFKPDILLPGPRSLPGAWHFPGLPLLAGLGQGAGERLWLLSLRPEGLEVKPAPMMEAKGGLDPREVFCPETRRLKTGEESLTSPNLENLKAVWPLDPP
How it was run: as §1

ETS2 = target: T3, ETS2 (Homo sapiens, UniProt P15036 1-469)
T3 sequence: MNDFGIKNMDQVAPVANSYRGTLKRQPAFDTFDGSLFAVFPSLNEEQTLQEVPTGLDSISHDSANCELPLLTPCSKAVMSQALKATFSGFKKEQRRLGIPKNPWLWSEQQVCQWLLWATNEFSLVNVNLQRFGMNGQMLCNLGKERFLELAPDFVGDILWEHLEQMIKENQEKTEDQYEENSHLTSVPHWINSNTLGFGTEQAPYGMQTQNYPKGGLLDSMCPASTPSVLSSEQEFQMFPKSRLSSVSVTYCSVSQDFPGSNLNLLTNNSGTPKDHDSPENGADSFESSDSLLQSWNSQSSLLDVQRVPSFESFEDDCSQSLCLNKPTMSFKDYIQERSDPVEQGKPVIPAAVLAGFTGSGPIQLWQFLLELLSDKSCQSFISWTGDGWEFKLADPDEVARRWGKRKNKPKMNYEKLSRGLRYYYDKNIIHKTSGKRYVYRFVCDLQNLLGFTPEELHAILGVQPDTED
How it was run: as §1

SPDEF = target: T4, SPDEF (Homo sapiens, UniProt O95238 1-335)
T4 sequence: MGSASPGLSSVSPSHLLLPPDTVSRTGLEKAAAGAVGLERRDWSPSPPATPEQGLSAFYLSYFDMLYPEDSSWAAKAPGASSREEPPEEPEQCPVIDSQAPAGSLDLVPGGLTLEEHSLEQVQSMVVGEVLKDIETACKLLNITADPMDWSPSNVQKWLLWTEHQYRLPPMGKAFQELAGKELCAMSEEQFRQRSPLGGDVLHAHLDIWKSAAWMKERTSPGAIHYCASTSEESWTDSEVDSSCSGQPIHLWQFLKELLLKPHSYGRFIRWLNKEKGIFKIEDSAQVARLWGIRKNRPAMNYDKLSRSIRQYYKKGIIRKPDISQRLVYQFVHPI
How it was run: as §1

ETV7 = target: T5, ETV7 (Homo sapiens, UniProt Q9Y603 1-341)
T5 sequence: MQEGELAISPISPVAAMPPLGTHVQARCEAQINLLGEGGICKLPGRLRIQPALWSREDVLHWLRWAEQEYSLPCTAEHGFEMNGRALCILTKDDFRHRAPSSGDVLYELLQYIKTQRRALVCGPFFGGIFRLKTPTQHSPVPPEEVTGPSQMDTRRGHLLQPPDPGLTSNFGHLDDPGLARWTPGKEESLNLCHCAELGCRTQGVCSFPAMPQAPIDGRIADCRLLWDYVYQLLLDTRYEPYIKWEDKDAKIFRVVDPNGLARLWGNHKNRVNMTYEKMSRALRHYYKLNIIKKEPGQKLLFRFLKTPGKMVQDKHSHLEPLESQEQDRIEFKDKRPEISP
How it was run: as §1

ELF5 = target: T6, ELF5 (Homo sapiens, UniProt Q9UKW6-2 1-255)
T6 sequence: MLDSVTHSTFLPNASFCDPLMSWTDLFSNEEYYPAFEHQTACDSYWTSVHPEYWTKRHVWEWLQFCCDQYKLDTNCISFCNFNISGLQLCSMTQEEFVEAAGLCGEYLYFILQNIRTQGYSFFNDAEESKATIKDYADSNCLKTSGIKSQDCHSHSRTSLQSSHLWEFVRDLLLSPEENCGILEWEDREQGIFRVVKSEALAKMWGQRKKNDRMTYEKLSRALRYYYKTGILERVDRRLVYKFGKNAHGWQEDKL
How it was run: as §1

ETV3 = target: T7, ETV3 (Homo sapiens, UniProt P41162-2 1-143)
T7 sequence: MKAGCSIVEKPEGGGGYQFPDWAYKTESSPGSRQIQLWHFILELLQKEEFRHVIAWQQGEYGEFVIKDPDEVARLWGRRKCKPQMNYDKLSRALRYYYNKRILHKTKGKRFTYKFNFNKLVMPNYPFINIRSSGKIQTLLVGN
How it was run: as §1

ETV6 = ETV6 (Homo sapiens, UniProt P41212 1-452)
Chain of ETV6 (P41212 whole entry): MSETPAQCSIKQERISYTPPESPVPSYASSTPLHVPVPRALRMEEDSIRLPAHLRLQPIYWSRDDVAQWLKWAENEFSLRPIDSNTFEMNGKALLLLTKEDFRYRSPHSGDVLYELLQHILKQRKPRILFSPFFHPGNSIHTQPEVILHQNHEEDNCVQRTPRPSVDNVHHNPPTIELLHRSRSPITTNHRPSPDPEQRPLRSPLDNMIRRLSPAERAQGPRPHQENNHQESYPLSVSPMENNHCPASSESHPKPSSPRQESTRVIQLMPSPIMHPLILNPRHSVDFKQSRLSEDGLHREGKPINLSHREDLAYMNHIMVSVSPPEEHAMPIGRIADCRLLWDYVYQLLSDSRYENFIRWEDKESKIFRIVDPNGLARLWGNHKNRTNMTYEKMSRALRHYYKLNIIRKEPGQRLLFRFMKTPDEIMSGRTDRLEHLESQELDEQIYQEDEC
How it was run: as §1

Sequence	binding signal (ERF)	binding signal (ETV3L)	binding signal (ETS2)	binding signal (SPDEF)	binding signal (ETV7)	binding signal (ELF5)	binding signal (ETV3)	binding signal (ETV6)
AGATGA	1.18 fold enrichment (6-mer frequency, TF over GST control)	1.01 fold enrichment (6-mer frequency, TF over GST control)	1.05 fold enrichment (6-mer frequency, TF over GST control)	1.14 fold enrichment (6-mer frequency, TF over GST control)	1.15 fold enrichment (6-mer frequency, TF over GST control)	1.05 fold enrichment (6-mer frequency, TF over GST control)	1.1 fold enrichment (6-mer frequency, TF over GST control)	1.13 fold enrichment (6-mer frequency, TF over GST control)
TCCCAA	1.34 fold enrichment (6-mer frequency, TF over GST control)	1.23 fold enrichment (6-mer frequency, TF over GST control)	1.12 fold enrichment (6-mer frequency, TF over GST control)	1.18 fold enrichment (6-mer frequency, TF over GST control)	1.11 fold enrichment (6-mer frequency, TF over GST control)	1.21 fold enrichment (6-mer frequency, TF over GST control)	1.16 fold enrichment (6-mer frequency, TF over GST control)	1.23 fold enrichment (6-mer frequency, TF over GST control)
CTATCG	1.28 fold enrichment (6-mer frequency, TF over GST control)	1.07 fold enrichment (6-mer frequency, TF over GST control)	1.04 fold enrichment (6-mer frequency, TF over GST control)	1.04 fold enrichment (6-mer frequency, TF over GST control)	1.19 fold enrichment (6-mer frequency, TF over GST control)		1.1 fold enrichment (6-mer frequency, TF over GST control)	1.07 fold enrichment (6-mer frequency, TF over GST control)
AGCTAA	1.1 fold enrichment (6-mer frequency, TF over GST control)	1.05 fold enrichment (6-mer frequency, TF over GST control)	1.15 fold enrichment (6-mer frequency, TF over GST control)	1.02 fold enrichment (6-mer frequency, TF over GST control)	1.1 fold enrichment (6-mer frequency, TF over GST control)		1.1 fold enrichment (6-mer frequency, TF over GST control)	
TTACGC	1.15 fold enrichment (6-mer frequency, TF over GST control)	1.05 fold enrichment (6-mer frequency, TF over GST control)	1.1 fold enrichment (6-mer frequency, TF over GST control)	1.08 fold enrichment (6-mer frequency, TF over GST control)	1.02 fold enrichment (6-mer frequency, TF over GST control)		1.16 fold enrichment (6-mer frequency, TF over GST control)	1.11 fold enrichment (6-mer frequency, TF over GST control)
TAACAG	1.05 fold enrichment (6-mer frequency, TF over GST control)	1.05 fold enrichment (6-mer frequency, TF over GST control)	1.03 fold enrichment (6-mer frequency, TF over GST control)	1.11 fold enrichment (6-mer frequency, TF over GST control)	1.09 fold enrichment (6-mer frequency, TF over GST control)		1.02 fold enrichment (6-mer frequency, TF over GST control)	1 fold enrichment (6-mer frequency, TF over GST control)
CACTGG	1.17 fold enrichment (6-mer frequency, TF over GST control)	1.16 fold enrichment (6-mer frequency, TF over GST control)	1.01 fold enrichment (6-mer frequency, TF over GST control)	1.02 fold enrichment (6-mer frequency, TF over GST control)	1.03 fold enrichment (6-mer frequency, TF over GST control)		1.07 fold enrichment (6-mer frequency, TF over GST control)	1.04 fold enrichment (6-mer frequency, TF over GST control)
TGCGTT	1.2 fold enrichment (6-mer frequency, TF over GST control)	1.11 fold enrichment (6-mer frequency, TF over GST control)	1.09 fold enrichment (6-mer frequency, TF over GST control)	1.08 fold enrichment (6-mer frequency, TF over GST control)	1.24 fold enrichment (6-mer frequency, TF over GST control)		1.06 fold enrichment (6-mer frequency, TF over GST control)	
GATAGC	1.15 fold enrichment (6-mer frequency, TF over GST control)	1.06 fold enrichment (6-mer frequency, TF over GST control)	1.12 fold enrichment (6-mer frequency, TF over GST control)	1.05 fold enrichment (6-mer frequency, TF over GST control)	1.06 fold enrichment (6-mer frequency, TF over GST control)		1.05 fold enrichment (6-mer frequency, TF over GST control)	1.03 fold enrichment (6-mer frequency, TF over GST control)
GCACGA	1.13 fold enrichment (6-mer frequency, TF over GST control)	1 fold enrichment (6-mer frequency, TF over GST control)	1.03 fold enrichment (6-mer frequency, TF over GST control)	1 fold enrichment (6-mer frequency, TF over GST control)	1.19 fold enrichment (6-mer frequency, TF over GST control)		1.1 fold enrichment (6-mer frequency, TF over GST control)	1.06 fold enrichment (6-mer frequency, TF over GST control)
TTTAGG	1.22 fold enrichment (6-mer frequency, TF over GST control)	1.02 fold enrichment (6-mer frequency, TF over GST control)	1.11 fold enrichment (6-mer frequency, TF over GST control)	1.09 fold enrichment (6-mer frequency, TF over GST control)	1.19 fold enrichment (6-mer frequency, TF over GST control)		1.07 fold enrichment (6-mer frequency, TF over GST control)	1.19 fold enrichment (6-mer frequency, TF over GST control)
TAGAAA	1.04 fold enrichment (6-mer frequency, TF over GST control)	1.08 fold enrichment (6-mer frequency, TF over GST control)	1.08 fold enrichment (6-mer frequency, TF over GST control)	1.04 fold enrichment (6-mer frequency, TF over GST control)	1.12 fold enrichment (6-mer frequency, TF over GST control)		1.05 fold enrichment (6-mer frequency, TF over GST control)	1.06 fold enrichment (6-mer frequency, TF over GST control)
TGATCA	1.15 fold enrichment (6-mer frequency, TF over GST control)	1.07 fold enrichment (6-mer frequency, TF over GST control)	1.06 fold enrichment (6-mer frequency, TF over GST control)	1.05 fold enrichment (6-mer frequency, TF over GST control)	1.14 fold enrichment (6-mer frequency, TF over GST control)		1.05 fold enrichment (6-mer frequency, TF over GST control)	
TTGAAC	1.16 fold enrichment (6-mer frequency, TF over GST control)	1.17 fold enrichment (6-mer frequency, TF over GST control)	1.17 fold enrichment (6-mer frequency, TF over GST control)	1.06 fold enrichment (6-mer frequency, TF over GST control)	1.18 fold enrichment (6-mer frequency, TF over GST control)		1.14 fold enrichment (6-mer frequency, TF over GST control)	1.1 fold enrichment (6-mer frequency, TF over GST control)
GTGCTA	1.02 fold enrichment (6-mer frequency, TF over GST control)	1.04 fold enrichment (6-mer frequency, TF over GST control)	1.13 fold enrichment (6-mer frequency, TF over GST control)	1.12 fold enrichment (6-mer frequency, TF over GST control)	1 fold enrichment (6-mer frequency, TF over GST control)		1.11 fold enrichment (6-mer frequency, TF over GST control)	
CATGTA	1.2 fold enrichment (6-mer frequency, TF over GST control)	1.16 fold enrichment (6-mer frequency, TF over GST control)	1.04 fold enrichment (6-mer frequency, TF over GST control)	1.13 fold enrichment (6-mer frequency, TF over GST control)	1.05 fold enrichment (6-mer frequency, TF over GST control)		1.18 fold enrichment (6-mer frequency, TF over GST control)	1.04 fold enrichment (6-mer frequency, TF over GST control)
GAAAAG	1 fold enrichment (6-mer frequency, TF over GST control)	1.09 fold enrichment (6-mer frequency, TF over GST control)	1.05 fold enrichment (6-mer frequency, TF over GST control)	1.01 fold enrichment (6-mer frequency, TF over GST control)	1.13 fold enrichment (6-mer frequency, TF over GST control)	1.12 fold enrichment (6-mer frequency, TF over GST control)		1.18 fold enrichment (6-mer frequency, TF over GST control)
